F-actin modifier = modifiers of F-actin cytoskeleton organization, primary screen, imaging, HUVEC, phalloidin staining, high-content imaging. HUVEC TNFa F-actin phalloidin imaging. inhibition, % at 2 µM. 91,000 tested, 0.18% active. AID 836, 2007;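 active = inhibition above the batch mean plus 3 SD and confirmed as a hit by visual image inspection, cut at about 30% in these data, passing the limit was not always enough; inconclusive = above the inhibition threshold but rejected on visual inspection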
VCAM1 TNFa inh = inhibitors of TNFa-induced VCAM1 expression, primary screen, imaging, HUVEC, TNFa stimulus, immunofluorescence. inhibition, % at 2 µM. 95,000 tested, 0.48% active. HUVEC TNFa-induced VCAM-1 immunofluorescence, high-content imaging. AID 802, 2007;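 active = inhibition above the batch mean plus 3 SD, with images confirmed as a hit by eye, cut at about 37% in these data; inconclusive = inhibition above that limit but hit not confirmed in images; inactive = inhibition not above that limit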;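 also: 0% = TNF-stimulated DMSO wells and 100% = unstimulated control wells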
E-sel TNF inh = E-selectin induction blockers in HUVEC – imaging, immunofluorescence, high content, primary screen; HUVEC TNFa-induced E-selectin immunofluorescence; inhibition, % at 2 µM; 120,000 tested, 0.71% active; AID 1246, 2008;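 active = inhibition above the batch mean plus 3 SD, and confirmed as a hit on visual image review, cut at about 43% in these data; inconclusive = passes the inhibition cutoff but fails visual image review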;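 also: 0% = TNF-stimulated DMSO wells and 100% = unstimulated control wells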
TNFa cytotox = cytotoxicity in TNFa-stimulated HUVEC, primary screen, cytotoxicity control for VCAM1 expression modulator project, imaging, Hoechst nuclei count | HUVEC TNFalpha-stimulated, Hoechst cell count | cell count reduction, % at 2 µM | 93,000 tested, 0.17% active | AID 848, 2007;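 active = cell count reduction exceeding the screen mean by over 5 SD, scaled to untreated wells per plate, cut at about 78% in these data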;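 also: cells counted after 24 h of TNF alpha exposure following the 1 h pretreatment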
* = called active by the depositor; ? = inconclusive; nt = not tested or not shown. The list is not random: actives were taken first. Their share in the collection is about 1.1%.

SMILES	F-actin modifier	VCAM1 TNFa inh	E-sel TNF inh	TNFa cytotox
Cc1oc(C)c2c(=O)ccc3c(c12)OC(N)=C(C#N)C3c1ccc(F)cc1 (stereo unspecified)	nt	nt	-17.9	nt
COc1cccc(NC(=O)CSC2=C(C#N)C(c3ccco3)C3=C(CCCC3=O)N2)c1 (stereo unspecified)	-6.8	-4.9	nt	35.6
COCCOc1cc(-n2ccnc2SC)c(Cl)cc1Cl	39.5	15.0	17.0	-14.3
Nc1nnc(-c2ccc(Cl)c([N+](=O)[O-])c2)s1	nt	nt	18.8	nt
Cc1cc(=O)c(C(=O)O)nn1-c1ccccc1	nt	nt	3.2	nt
O=C(c1ccccc1)N1CCN(c2ccccc2F)CC1	3.2	0.4	70.7*	10.1
NS(=O)(=O)c1ccc(CCNC(=O)c2ccc(C#CC3(O)CCCCC3)cc2)cc1	nt	nt	-38.3	nt
CCC(=O)N1c2ccc(S(=O)(=O)CCC(=O)NC3CCCC3)cc2CC1C (stereo unspecified)	8.3	0.5	-6.1	-30.7
CCOC(=O)N1CCC(NC(=O)c2ccc3c(=O)n4c(nc3c2)CCCC4)CC1	36.1	-1.5	63.8*	3.8
CCCCn1c2nc3ccccc3nc2c2c(=O)n(-c3ccccc3)cnc21	nt	nt	91.9*	nt
CCOC(=O)C1=C(c2ccccc2)N(C)C(=O)NC1c1ccc(O)c(OC)c1 (stereo unspecified)	-12.4	14.8	65.9*	-13.3
CCOc1cccc(C(=O)Nc2ccc(N3CCN(S(C)(=O)=O)CC3)cc2)c1	-7.8	8.1	nt	-30.1
Cc1nnc(SCCn2c(N3CC(C)CC(C)C3)nc3c2c(=O)[nH]c(=O)n3C)s1 (stereo unspecified)	-0.2	-6.5	nt	16.0
O=C(CC1C(=O)N(c2ccccc2)C(=O)N1C1CCCCC1)Nc1ccccc1 (stereo unspecified)	-18.7	22.2	12.2	7.4
O=S(=O)(c1ccc(Cl)cc1)c1snnc1-c1ccccc1	-8.8	49.9*	5.5	10.5
O=C(Cc1ccc(-c2ccccc2)cc1)NCCN1CCOCC1	nt	nt	94.9*	nt
CC(C)Oc1ccccc1C1CC(=O)Nc2cc3c(cc21)OCO3 (stereo unspecified)	-30.6	85.3*	nt	46.8
CCOC(=O)c1cc2c(ccn2C)n1CC(=O)N1CCC(Cc2ccccc2)CC1	nt	nt	95.8*	nt
CC(=O)Nc1ccc(S(=O)(=O)n2cnc(C)c2)cc1	-9.1	91.3*	9.2	97.9*
CCN1CCN(C(c2ccc(F)cc2)c2nnnn2Cc2cccs2)CC1 (stereo unspecified)	nt	nt	10.2	nt
Cc1ccc(OC(=O)c2sc3ncn(C)c(=O)c3c2C)cc1	nt	nt	-2.4	nt
O=C(c1ccccc1F)N1CCN(c2ccccc2F)CC1	nt	nt	90.8*	nt
O=[N+]([O-])c1cccc(/C=N/Nc2cc(Cl)nc(-c3ccccc3)n2)c1	-7.2	-21.7	-19.7	nt
c1ccc(-n2c(-c3ccncc3)nnc2N2CCOCC2)cc1	5.7	2.3	60.2*	-29.9
O=C(N/N=C\c1ccc(CNS(=O)(=O)c2ccc(Cl)cc2)o1)C(=O)Nc1ccc(Oc2ccccc2)cc1	nt	nt	91.8*	nt
SMILES	F-actin modifier	VCAM1 TNFa inh	E-sel TNF inh	TNFa cytotox
O=c1c2c3c(sc2nc2n1CCCC2)CCCC3	-4.3	-6.1	-60.2	-6.3
Cc1cc(C(=O)NN=C2C3CC4CC(C3)CC2C4)c2ccccc2n1	-46.7	52.3*	-3.4	26.6
Cc1cc(C(=O)NN=C2CCCCC2)c2ccccc2n1	nt	nt	-9.9	nt
O=C(/C(=C(\O)c1ccccc1)c1ncc[nH]1)c1ccccc1	nt	nt	-7.1	nt
CC(C)(C)C1=CC(=O)C(=O)C(C(C)(C)C)=C1	nt	nt	89.0*	nt
CCOC(=O)c1cc2c(nc1C)-c1cc(Cl)cc(Cl)c1OC2O (stereo unspecified)	nt	nt	3.6	nt
Cc1ccc2[nH]c3c(c2c1)CCC3=O	15.1	49.7*	3.0	2.1
Cc1ccc(OCc2ccc(C(=O)N3CCOCC3)cc2)cc1C	16.4	5.1	2.6	-30.4
CCC(C)(C)NC(=O)c1ccc(S(=O)(=O)N(C)c2ccccc2OC)cc1	-6.7	-7.4	0.2	4.6
N#Cc1ccc(-n2c(-c3ccccc3)nnc2-c2ccccc2)cc1C#N	13.2	-53.8	15.3	-36.6
CCN(CC)S(=O)(=O)c1ccc2[nH]c(=O)cc(C(=O)Nc3cccc(C(C)=O)c3)c2c1	nt	nt	68.3*	nt
O=C(NCc1ccccc1)N1CCN(c2ccc(Cl)c(Cl)c2)CC1	-29.4	4.3	71.1*	-12.8
O=C(NC1=NCCS1)c1ccc([N+](=O)[O-])cc1Cl	nt	nt	4.7	nt
CCOc1cccc(C(=O)NC(=S)Nc2ccc(N3CCCC3)cc2)c1	10.4	-2.1	53.4*	-16.2
CCCCSc1nc(C)cc(SCC(=O)N/N=C/c2cccc(OC)c2O)n1	31.0	44.1*	-16.7	41.5
O=C(NNC(=O)c1ccccc1-n1cccc1)c1ccc(Cl)c(Cl)c1	13.2	8.6	3.7	-33.6
CCOC(=O)c1c(C)c(C(=O)NC(C)COC)c(C)n1C (stereo unspecified)	nt	nt	-24.4	nt
Cc1cc(S(=O)(=O)N2CCN(c3ccccc3O)CC2)c(C)s1	5.7	15.0	56.8*	-13.3
CCCCCCOC(=O)/C=C/c1c(C)[nH]c(=O)[nH]c1=O	7.1	11.3	74.0*	-2.8
CCOc1cc(C(=O)NCc2ccc(-c3nc4ccccc4o3)cc2)cc(OCC)c1OCC	1.2	-26.5	66.4*	nt
O=C(CO/N=C/c1ccccc1OC(F)F)NCc1cccs1	nt	nt	90.4*	nt
CC(=O)Nc1ccc(S(=O)(=O)Nc2nc(C)cc(-n3nc(C)cc3C)n2)cc1	nt	nt	-4.8	nt
O=S(=O)(NCCc1cn2ccccc2n1)c1ccc(F)c(C(F)(F)F)c1	-8.9	16.6	nt	-13.0
Cc1ccc(CS(=O)(=O)Cc2ccc(C(=O)NCc3ccco3)o2)cc1	4.8	-6.8	8.4	-40.9
COc1ccc(S(=O)(=O)N(CCc2ccccc2)CC(=O)NC(C)C)cc1	12.6	7.9	-2.7	-37.4
SMILES	F-actin modifier	VCAM1 TNFa inh	E-sel TNF inh	TNFa cytotox
O=c1c2c3c(sc2nc2n1CCC2)CCC3	37.3*	15.3	4.2	-13.0
CCN1C(=O)CSC1=NC12CC3CC(CC(C3)C1)C2	-22.5	96.4*	-2.4	66.1
Cn1c(=O)[nH]c(=O)c2c1nc(N1CCCCCC1)n2CC(N)=O	-5.9	9.7	-41.6	-8.7
O=C(c1ccccc1CCc1ccccc1)N1CCN(c2ccccn2)CC1	0.0	8.0	-7.8	-22.7
Cn1c(=N)n(CC(O)c2ccco2)c2ccccc21 (stereo unspecified)	-26.0	-14.9	nt	-7.5
CCOC(=O)c1c(C)c(C(=O)O)n(C)c1C	76.3*	-2.6	nt	-27.6
O=C(NCc1cccs1)c1nc2c(nnn2Cc2ccccc2Cl)c(=O)[nH]1	-3.5	54.2*	nt	-12.4
O=C(NN1CCOCC1)c1cc(-c2ccc(Cl)c(Cl)c2)nc2ccccc12	nt	nt	4.0	nt
O=C(CN1CCCCCC1=O)OCc1ncc(-c2ccccc2)o1	-33.8	89.7*	nt	70.3
Cc1occc1-c1nnc(SCC(=O)Nc2ccccc2)n1CCc1ccccc1	4.5	-11.3	-0.1	-3.6
CCCCn1c2nc3ccccc3nc2c2c(=O)n(CCC(C)C)cnc21	-6.1	10.9	18.8	-30.6
COCCCNC(=S)N1CCN(c2ccc([N+](=O)[O-])cc2)CC1	nt	nt	64.7*	nt
